In PubChem BioAssay (EPA / NIEHS) one finds outcome and AC50 data, which are given here for 13 molecules.

Each structure is given as a SMILES string. The source made the active and inactive calls. How the source made its calls: active means hit-call score of the fitted dose curve at least 0.9, where 1 is the maximum; inactive means score below 0.9.

A short description of this assay: CEETOX_H295R_ESTRADIOL: CeeTox H295R High-throughput Steroidogenesis Assay for Estradiol (AID 2283440).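 Further: estradiol secreted into medium quantified by LC-MS/MS after dansyl derivatisation.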 The note with it: actives raise or lower the signal. The procedure: CEETOX_H295R is a cell-based, multiplexed-readout assay that uses H295R, a human adrenal gland cell line, with measurements taken at 48 hours after chemical dosing in a 96-well plate.CEETOX_H295R_ESTRADIOL is one of 23 assay component(s) measured or calculated from the CEETOX_H295R assay. It is designed to make measurements of hormone induction, a form of inducible reporter, as detected with absorbance signals by HPLC-MS-MS technology.Data from the assay component CEETOX_H295R_ESTRADIOL was analyzed into 1 assay endpoint. This assay endpoint, CEETOX_H295R_ESTRADIOL, was analyzed with bidirectional fitting relative to DMSO as the negative control and baseline of activity. […] To generalize the intended target to other relatable targets, this assay endpoint is annotated to the steroid hormone intended target family, where the subfamily is estrogens.
Cell culture and media preparation procedures were conducted in accordance with OECD Test No. 456 guidelines, with minor modifications. H295R cells (ATCC CRL-2128) were expanded for 5 passages and frozen in batches in liquid nitrogen. Prior to the steroidogenesis assay, H295R cells were thawed and passed at least 4 times. The maximum passage was 10. Cells were maintained in a 1:1 mixture of DMEM/F12 supplemented with 5ml/L ITS+ Premix (BD Bioscience) and 12.5 ml/L Nu-Serum (BD Bioscience). After seeding cells into 96-well plates at 50-60% confluency, cells were allowed to adhere overnight. Prior to chemical testing, culture medium was replaced with 175 uL medium containing 10 uM forskolin to stimulate steroidogenesis for 48 hours. Following prestimulation, forskolin medium was replaced with medium containing test chemical solubilized in DMSO (ensuring a final concentration of 0.1% DMSO). Test chemicals were incubated for 48 hours, then the medium was removed and split into 2 vials containing approximately 75uL each, and stored at -80 C prior to hormone analysis. For steroid quantification, media samples were shipped to OpAns, LLC (Durham, NC) on dry ice, and samples were thawed to room temperature prior to liquid-liquid extraction. Steroid hormones were extracted from media samples using methyl tertbutyl ether (MTBE). An extra derivatization with dansyl chloride was included for estrogen (estrone and estradiol) detection only. Steroid hormones were separated by HPLC, eluted using a reverse phase C18 gradient with electrospray positive ionization, followed by quantification by tandem mass spectrometry (MS/MS). Data were acquired on a MassHunter Workstation Acquisition version B03.01 (Agilent Technologies, Inc.) and processed using MassHunter Quantitative Analysis for QQQ. Accuracy was determined for each hormone analyte from 3 standards to determine upper and lower limits of quantification (ULOQ and LLOQ, respectively) using a 7-point standard curve. Precision and accuracy of the extraction and quantification methods were calculated as the percent relative standard deviation (%RSD) of the spiked standards and percent spiked standard recovered, respectively. […] Test medium was removed following chemical exposure, and cell viability was evaluated in the same wells by MTT. MTT procedures were as follows: after removal of test medium, 500 uL of 0.5 mg/ml of 3-[4,5-dimethylthiazol-2-y]2,5-diphenyltetrazoliumbromide solution was added to the cells. Following a 4-hour incubation at 37 C and 5% CO2 to allow formazan-crystal formation, the MTT solution was removed and blue formazan salt crystals were solubilized using 500uL anhydrous isopropanol with shaking for 20 minutes. Absorbance was read at 570 and 650nm using a Packard Fusion microplate reader. Background correction of absorbance units was used to determine percent change relative to controls. […] When a test chemical reduced cell viability to 20% - 70%, the test chemical was diluted 10-fold and re-evaluated, but if cell viability was <20%, then the test chemical was diluted 100-fold and re-evaluated. […]
Consider `COc1cccc([C@H](O)C2CCN(CCc3ccc(F)cc3)CC2)c1OC`, for which the molecule was called inactive.

As to `OC12N=C(c3ccccc3)SC1Cc1cc(Cl)ccc12` (stereo not drawn), the molecule was called inactive. With `Cc1c2ccccc2c(C)c2c1ccc1ccccc12`, the molecule was called inactive.

Turning to `CCCCCCCCOC(=O)c1cc(O)c(O)c(O)c1`, the molecule was classed as inactive.

In the case of `Clc1ccccc1C(c1ccccc1)(c1ccccc1)n1ccnc1`, the AC50 was 244 nM (active). As for `Cc1ccc2oc(CN(Cc3ccccc3)C(=O)Nc3c(F)cc(F)cc3F)c(-c3ccc(Cl)cc3)c2c1`, the result was inactive.

Consider `NC(=O)c1nc(-c2cccc(-c3cc(F)ccc3OCC(F)(F)C(F)(F)F)c2)n[nH]1`, for which the molecule was called inactive.

Turning to `O=C(O)Cn1c(=O)n(Cc2ccc(Br)cc2F)c(=O)c2ccc(Cl)cc21`, the result was inactive. For `CN1C(=O)N(c2ccccc2Br)Cc2cnc(Nc3ccc4c(c3)OCC(CO)O4)nc21` (stereo not drawn), the molecule was classed as inactive. The same measure, in the same setting: the entry for `CC(C)(C)c1cc(/C=C2\SC(N)=NC2=O)cc(C(C)(C)C)c1O` is “inactive”. As for `O=C(Nc1ccc(Cl)cc1)Nc1ccc(Cl)c(Cl)c1`, the molecule was classed as inactive. On to `CC(=O)N1CCN(c2ccc(OC[C@H]3CO[C@](Cn4ccnc4)(c4ccc(Cl)cc4Cl)O3)cc2)CC1`, for which the outcome was inactive. Take `Cc1cc2c(cc1C(F)(F)F)N(C(=O)Nc1ccc(Oc3cccnc3C)nc1)CC2`: the outcome was inactive.
